# Source: PMC4336329 (PLoS ONE, 2015)
# The campaign covered roughly 310,000 compounds. About 2,200 (0.71%) showed an effect of 50% or more. The effect is printed as a negative number. What follows is part of a selection rich in strong results, with near analogues and random picks from the rest.
# Biological target: human ether-à-go-go-related gene (hERG) potassium channel (human, UniProt Q12809)
# Assay: primary screen, population patch clamp on CHO cells stably expressing hERG; higher = less effect of the substance
# Chain of human ether-à-go-go-related gene (hERG) potassium channel (Q12809 whole entry, looked up): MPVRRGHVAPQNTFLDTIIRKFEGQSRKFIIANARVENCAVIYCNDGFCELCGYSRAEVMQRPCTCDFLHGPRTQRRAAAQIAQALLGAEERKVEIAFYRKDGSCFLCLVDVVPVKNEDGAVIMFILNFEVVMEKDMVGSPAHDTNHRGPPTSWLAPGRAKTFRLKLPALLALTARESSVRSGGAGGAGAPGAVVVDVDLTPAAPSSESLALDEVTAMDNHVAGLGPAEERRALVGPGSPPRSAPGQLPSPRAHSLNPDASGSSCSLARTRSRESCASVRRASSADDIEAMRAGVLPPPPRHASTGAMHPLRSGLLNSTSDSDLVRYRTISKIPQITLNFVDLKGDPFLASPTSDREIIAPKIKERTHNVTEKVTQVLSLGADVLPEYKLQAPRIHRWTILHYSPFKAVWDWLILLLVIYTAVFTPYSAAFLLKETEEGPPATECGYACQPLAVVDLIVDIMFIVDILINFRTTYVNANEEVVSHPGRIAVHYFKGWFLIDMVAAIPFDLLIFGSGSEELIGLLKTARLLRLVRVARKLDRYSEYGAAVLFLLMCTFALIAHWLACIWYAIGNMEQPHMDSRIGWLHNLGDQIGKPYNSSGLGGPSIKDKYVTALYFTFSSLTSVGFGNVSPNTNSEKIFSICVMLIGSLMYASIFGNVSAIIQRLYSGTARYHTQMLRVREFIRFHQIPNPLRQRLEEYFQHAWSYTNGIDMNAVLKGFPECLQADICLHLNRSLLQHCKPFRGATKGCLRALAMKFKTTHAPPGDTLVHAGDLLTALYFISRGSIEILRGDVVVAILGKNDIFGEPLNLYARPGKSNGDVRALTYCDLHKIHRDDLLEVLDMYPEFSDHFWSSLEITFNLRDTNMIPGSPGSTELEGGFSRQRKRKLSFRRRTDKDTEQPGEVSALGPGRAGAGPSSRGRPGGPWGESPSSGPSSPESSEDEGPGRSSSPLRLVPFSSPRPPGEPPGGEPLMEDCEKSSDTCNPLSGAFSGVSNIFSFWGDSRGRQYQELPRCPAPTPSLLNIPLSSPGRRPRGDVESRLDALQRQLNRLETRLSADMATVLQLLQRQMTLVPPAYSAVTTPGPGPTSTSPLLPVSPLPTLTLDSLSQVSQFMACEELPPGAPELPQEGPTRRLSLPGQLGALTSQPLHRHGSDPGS
row,SMILES,"hERG current change (%, negative = inhibition) at 1uM [%]"
1,Cc1nn2c(NCCOCCO)c3c(nc2c1-c1ccccc1)CCC3,-9.29
2,COc1ccccc1C(=O)Nc1ccnn1C1CCN(Cc2cnc(N(C)C)s2)CC1,-24.7
3,COc1ccc(C2/C=C\CN(C(=O)c3ccc(C)cc3)[C@H](Cc3ccccc3)C(=O)N2Cc2ccc(F)cc2)cc1 (stereo partly drawn),11.8
4,COC(=O)/C(=C1/Oc2cc(C)oc(=O)c2S1)C(F)(F)F,13.6
5,COC(=O)c1[nH]c2ccc(C)cc2c1NC(=O)C(C)N1CCN(C2CCCCC2)CC1 (stereo not drawn),-81
6,CN(C)CCN(C(=O)CN1C(=O)c2ccccc2C1=O)c1nc2cc3c(cc2s1)OCO3.Cl,7.04
7,COc1ccc(/C=C(\NC(=O)c2ccc(C)cc2)C(=O)NCCCn2ccnc2)cc1OC,12.1
8,O=C(COC(=O)CCCOc1ccc(Cl)cc1Cl)NCc1ccccc1,1.55
9,CCN(CC)C(=O)c1ccc(NC(=O)c2ccc(-n3cncn3)c([N+](=O)[O-])c2)cc1,4.18
10,O=C(c1ccccn1)C1CCCN(Cc2cn[nH]c2-c2cc3ccccc3o2)C1 (stereo not drawn),-23.5
11,CCOC(=O)[C@@H]1[C@H]2COc3cc(OC)ccc3[C@@H]2N2C(=O)N(c3ccc(Br)cc3)C(=O)[C@@]12C,5.83
12,COc1ccc(S(=O)(=O)NCC2CCCN(C(=O)c3cccnc3C)C2)cc1 (stereo not drawn),14
13,COc1ccc(C(=O)NC2CC2)cc1OC1CCN(Cc2ccccc2O)CC1,-91.5
14,Cc1cccn2c(=O)c3cc(C(=O)NCCc4ccccc4)c(=N)n(CC4CCCO4)c3nc12 (stereo not drawn),-91
15,Cc1cc2cc3c(=O)[nH]c(=O)[nH]c3nc2cc1C,12.1
16,CCCn1c(=O)c(C(=O)Nc2ccccc2C(=O)OCC)c(O)c2ccccc21,16.2
17,CN1CCC(CO)(Cc2ccccc2)CC1,4.74
18,OCC1(Cc2ccccc2)CCN(C2CCN(c3ccccc3F)CC2)CC1,-38.5
19,COc1ccc(-n2cnnc2SCC(=O)Nc2nc(C)c(Cl)cc2Cl)cc1,-8.71
20,CCOc1ccc(CC(=O)NNC(=S)NC2CCCCC2)cc1OCC,7.2
21,CC(C)(C)Nc1nc(Cl)nc(N(C#N)CN2C(=O)c3ccccc3S2(=O)=O)n1,16.1
22,Cn1c(SCC(=O)NCCN2C(=O)CSC2=O)nc2ccccc2c1=O,7.27
23,Cc1ccc(C#CC[N+]2(C)CCCCC2)cc1.[Br-],14.2
24,Brc1ccc(C=Nc2ccc(Nc3ccccc3)cc2)s1,14.7
25,Cc1ccc(S(=O)(=O)N(CC(O)CN2CCOCC2)c2cc(Cl)ccc2Cl)cc1.Cl (stereo not drawn),-2.22
26,COc1ccc(-c2cc(C)no2)cc1S(=O)(=O)N(C)c1ccc(C)cc1,4.37
27,Fc1cccc(Cl)c1CSc1ccc2nnc(-c3ccccn3)n2n1,1.37

row,SMILES,"hERG current change (%, negative = inhibition) at 1uM [%]"
1,Cc1cccc(Nc2nc(N)nc(CN3CCN(c4ccccc4)CC3)n2)c1,-7.51
2,CCCCN(C(=O)CSc1nn(-c2ccc(F)cc2)c(=S)s1)c1c(N)n(CCCC)c(=O)[nH]c1=O,8.15
3,Cc1cc(C)n2nc(C(=O)N3CCN(c4ccc([N+](=O)[O-])cc4)CC3)nc2n1,-77.6
4,COc1ccccc1N1CCN(Cc2ccc(SC)cc2)CC1.O=C(O)C(=O)O,-53.8
5,CCn1cc(C(=O)NCCCN2CCC(C)CC2)c(=O)c2cc(S(=O)(=O)N(C)C3CCCCC3)ccc21,-74
6,Cn1c(SCC(=O)NCC2CCCO2)ncc(C(=O)Nc2ccc(F)cc2)c1=O (stereo not drawn),5.38
7,COc1ccc(C(=O)N2CCCC(Nc3ccc(C)c(C)c3)C2)cc1 (stereo not drawn),-0.108
8,CCc1ccccc1NNC(=O)c1snnc1C,1.7
9,O=C(CSc1ccc2nnc(-c3ccccn3)n2n1)Nc1ccc2c(c1)OCO2,2.61
10,Cc1c(Cl)c(C(=O)Nc2nc3ccccc3n2CCN2CCCCC2)nn1C,-61.5
11,CN1CCN(C(=S)SCC(=O)Nc2ccc(Cl)cc2C(=O)c2ccccc2)CC1,-5.6
12,CCOC(=O)c1sc(NC(=O)CCN2CCN(CC)CC2)c(C(=O)OCC)c1C,-59.8
13,c1ccc2c(c1)OCCOCCOCCOCCOCCOc1ccccc1OCCOCCOCCO2,-8.98
14,O=c1nc2n(c3ncccc13)CCC2,16.1
15,CC(CC(=O)N1CCN(S(=O)(=O)c2ccc([N+](=O)[O-])cc2)CC1)c1ccccc1 (stereo not drawn),-50.3
16,COc1ccc(-c2cc(C3CCN(Cc4cccc(C(F)(F)F)c4)CC3)[nH]n2)cc1,-13
17,CCN(CC)S(=O)(=O)c1cc(C(=O)Nc2cccnc2)ccc1Cl,-40.3
18,Cc1ccc(C(=O)c2coc3ccc(O)c(CN4CCN(C)CC4)c23)cc1,-25.5
19,CC1CCc2c(sc3ncnc(NCCN4CCOCC4)c23)C1 (stereo not drawn),-13.1
20,CCn1cc(C(=O)NCc2ccco2)c2cc(OC)c(OC)cc2c1=O,-8.54
21,CCOC(=O)C1(CCOc2ccccc2)CCN(Cc2cc(OC)c(O)c(OC)c2)CC1,-66.6
22,COCCCNC(=O)c1cc2c(=O)n3cc(C)ccc3nc2nc1NCC1CCCO1 (stereo not drawn),-26.6
23,COc1ccccc1C(=O)Nc1ccnn1C1CCN(CC2CC=CCC2)CC1 (stereo not drawn),-69.1
24,Cc1ccccc1C(=O)Nc1ccnn1C1CCN(Cc2cccnc2)CC1,-48.9
25,CCOC(=O)C1=C(CSc2nc(-c3ccccc3)ccc2C#N)OC(N)=C(C#N)C1c1cccnc1 (stereo not drawn),-6.76
26,CCCSC1=C(C#N)C(c2ccc(Cl)cc2Cl)CC(=O)N1 (stereo not drawn),11.8
27,COCCNC(=S)Nc1ccc2nc(N3CCCC3)cc(C)c2c1,-50.5
